Experimental data from PubChem BioAssay (NCI).
About 83,000 compounds went through this panel and 20% of them were active in at least one assay; those are over-represented in the sample as a whole.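 Interpretation: 100, growth as untreated; towards 0, rising growth inhibition; 0, no net growth; 0 to -100, cell death. Compounds scoring below 10 were considered active.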 Activity calls are given as the source filed them.

These compounds were tested on SR leukemia (assay: NCI-60 one-dose screen, 48 h (100 = growth as untreated, 0 = no growth, -100 = all killed)). Details: 10 µM unless noted.

Compound | growth
C/C(=N\Nc1ccc(Cl)cn1)c1ccc2ccccc2n1 | 5.63% (active)
CCOC(=O)c1ccc2n1CCCc1cnc(NC(C)=O)nc1-2 | 101% (inactive)
COC(=O)c1ccc2[nH]c(O)c(C(=Nc3ccc(N(C)C(=O)CN4CCN(C)CC4)cc3)c3ccc(C)cc3)c2c1 | -28.2% (active)

The compounds below were run on RPMI-8226 leukemia in the same assay as above. Details: 10 µM unless noted.

Compound | growth
Brc1ccc(-c2nc3ccccc3s2)cc1 | 94.4% (inactive)
c1cc[c]([Bi]([c]2ccccc2)[c]2ccccc2)cc1 | 91% (inactive)
O=C1/C(=N\c2cc(=O)[nH]n2S(=O)(=O)c2ccccc2)Nc2ccccc21 | 95.2% (inactive)
COc1ccc(/C=C/C(=O)/C=C/c2cc3ccccc3[nH]c2=O)cc1 | -22% (active)
C/C=C/C/C=C/[C@H](C)C[C@H](O)[C@@H]1C[C@@H]2O[C@H]2/C=C/[C@@H]2OC(C)(C)O[C@H]2/C=C/C[C@H](C)CC(=O)O1 | -5.18% (active)
COC1(OC)N=C(N)C2(C#N)C3(C(=O)Nc4ccccc43)C12C#N (stereo not drawn) | 49.7% (inactive)
C/C=C/C/C=C/[C@H](C)C[C@H](O)[C@@H]1C[C@@H]2O[C@H]2/C=C/[C@H](O)[C@@H](O)/C=C/C[C@H](C)CC(=O)O1 | 42.8% (inactive)
COc1cc(-c2nc3c(c(C)nc4c3nnn4-c3ccccc3)c(=O)o2)cc(OC)c1OC | 105% (inactive)
CCC(C)C1NC(=O)C(CC(C)C)NC(=O)C(C)NC(=O)C(C(C)C)NC(=O)C(CCCCN)NC(=O)C(CC(C)C)NC(=O)C(C(C)C)NC(=O)[C@H](C)NC(=O)C(C(C)CC)NC(=O)C(CCCN=C(N)N)NC(=O)C(CCCCN)NC(=O)C(CCCN=C(N)N)NC(=O)C(CCCCN)NC(=O)C([C@H](C)CC)NC(=O)C(CCCCN)NC1=O (stereo partly drawn) | -35.5% (active)
COc1ccc(-c2nc(SCC(C)C)nc(Nc3ccc(C(=O)O)cc3)c2C#N)cc1 | 60.8% (inactive)
O=S(=O)(O)CCI | 115% (inactive)
Nc1nc2c(c3cnccc13)C(c1cccc(Cl)c1)Cc1cnccc1-2 (stereo not drawn) | 8.24% (active)
Oc1ccccc1\C=N/N=C/C=C/c1ccccc1 | 107% (inactive)
COC(=O)c1ccc2[nH]c(O)c(C(=Nc3ccc(N(C)C(=O)CN4CCN(C)CC4)cc3)c3ccc(N)cc3)c2c1 | 84% (inactive)
CC(C)OC(=O)c1ccc2n1CCCc1cnc(Nc3ccccc3)nc1-2 | 58.4% (inactive)
CC(=O)Nc1ccc(C(=O)/C=C/c2ccc(N(C)C)cc2)cc1 | 102% (inactive)
CCOC(=O)C1=C(c2ccccc2)NC(=O)NC1CN1C(=O)c2ccccc2C1=O (stereo not drawn) | 97.9% (inactive)
CC/C(=N\Nc1nc2ccccc2n1C)c1ccccn1 | 10.4% (inactive)
CCCCCCC(C)N(CC(C)(C)O)C(=O)c1ccc([N+](=O)[O-])cc1 (stereo not drawn) | 96% (inactive)
O=C1C(=O)c2ccccc2C(O)=C1CCCc1ccc(Oc2ccccc2)cc1 | 22.3% (inactive)

Compound | growth
C=C[C@]1(C)C=C2C(=O)[C@@]3(O)OC[C@@]4(CCCC(C)(C)C43O)C2(O)C(O)C1 (stereo partly drawn) | 15.2% (inactive)
COc1ccc(/C=C2\CCCC3=C2N=C2SC=NN2C3c2ccc(OC)c(OC)c2)cc1OC (stereo not drawn) | -14.8% (active)
CC(C)(C)c1ccc(OCCOC(=O)CBr)cc1 | 88.2% (inactive)
c1cc(C2CCCCC2)ccc1OCCCCCCN1CCNCC1 | -31% (active)
CCOC(=O)c1c2c(cn1Cc1ccccc1)-c1oncc1CC2 | 100% (inactive)
C/C(=N\Nc1cccc(Cl)n1)c1ccccn1 | 20.8% (inactive)
CC(=O)c1ccc2c(c1)c1ccccc1n2C | 93.2% (inactive)
CCCCN(CCCC)CCCNc1c2c(nc3ccc(Cl)cc13)CCCC2 | 102% (inactive)
COc1ccc(Cn2cc3c(c2)-c2oncc2CC3)cc1OC | 35.1% (inactive)
C/C(=N\Nc1ccc(Cl)cn1)c1ccccn1 | 8.56% (active)
NC(=O)c1c(Nc2ccccc2)nn2cc(-c3nc4ccccc4s3)c(N)nc12 | 96.4% (inactive)
COC(=O)c1ccc2[nH]c(O)c(C(=Nc3ccc(N(C)C(=O)CN4CCN(C)CC4)cc3)c3cccc(OC)c3)c2c1 | 4.7% (active)
Cc1nc2c(nnn2-c2ccccc2)c2nc(-c3ccc(Cl)cc3)oc(=O)c12 | 108% (inactive)
Clc1ccc(N/N=C(/c2ccccc2)c2ccccn2)nc1 | 29.3% (inactive)
COc1ccc(-c2nnc(SCC(=O)Nc3ccc(C(=O)/C=C/c4cc(OC)c(OC)c(OC)c4)cc3)n2-c2ccccc2)cc1OC | 16.7% [100 µM] (inactive)
CCc1ccc(C(=Nc2ccc(N(C)C(=O)CN3CCN(C)CC3)cc2)c2c(O)[nH]c3ccc(C(=O)OC)cc23)cc1 | -46.9% (active)
Cc1ccc(C(C)C)c(OCc2ccc(C(=O)N/N=C/c3cccc(O)c3O)cc2)c1 | 28.8% (inactive)
C/C(=N\Nc1ccc(Cl)cn1)c1ccc2ccccc2n1 | 11.7% (inactive)
CCOC(=O)c1ccc2n1CCCc1cnc(NC(C)=O)nc1-2 | 99.1% (inactive)
COC(=O)c1ccc2[nH]c(O)c(C(=Nc3ccc(N(C)C(=O)CN4CCN(C)CC4)cc3)c3ccc(C)cc3)c2c1 | -32.2% (active)
